The text below walks through data of PubChem BioAssay (NCI).

Test systems include SK-MEL-2 melanoma; EKVX NSCLC; SN12C renal; TK-10 renal; ACHN renal; CAKI-1 renal; A498 renal; CCRF-CEM leukemia; MOLT-4 leukemia; SR leukemia; RPMI-8226 leukemia; OVCAR-8 ovarian; OVCAR-5 ovarian; OVCAR-4 ovarian; SK-OV-3 ovarian; IGROV1 ovarian; OVCAR-3 ovarian; HS 578T breast; NCI/ADR-RES ovarian; UO-31 renal.
What all share (assay): NCI-60 one-dose screen, 48 h (100 = growth as untreated, 0 = no growth, -100 = all killed)
Holding throughout (conditions): 10 µM unless noted

Several values for one entry are separate records, joined by “and”; a condition that tells them apart may be missing. Equal entries are not always repeated. About 83,000 compounds went through this panel and 20% of them were active in at least one assay; those are over-represented in the sample as a whole.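 Treatment: one concentration, 48 hours, 96-well format. Scoring: percent growth, with anything below 10 considered active.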 Activity calls are given as the source filed them.

With `CCN1/C(=C\c2cc[n+](CC)c3ccccc23)C=Cc2ccccc21`, the growth was 0.604% (active) in the experiment on SK-MEL-2 melanoma; 15.8% (inactive) in the experiment with EKVX NSCLC; 8.57% (active) in the experiment on SN12C renal; 22.3% (inactive) in the experiment with TK-10 renal; 15.2% (inactive) with ACHN renal; 53.9% (inactive) in the experiment on CAKI-1 renal. For the same molecule, the growth was -20.2% (active) with A498 renal; 28.1% (inactive) in the experiment with CCRF-CEM leukemia; 13.2% (inactive) with MOLT-4 leukemia; 15.7% (inactive) with SR leukemia; 12.6% (inactive) with RPMI-8226 leukemia; 9.96% (active) in the experiment with OVCAR-8 ovarian. The growth in the experiment with OVCAR-5 ovarian was 11.7% (inactive); in the experiment on OVCAR-4 ovarian, 12.9% (inactive); in the experiment on SK-OV-3 ovarian it was 3.69% (active); in the experiment on IGROV1 ovarian, 29.8% (inactive); in the experiment on OVCAR-3 ovarian it was 11.8% (inactive); in the experiment with HS 578T breast, 37.4% (inactive). Further, in the experiment on NCI/ADR-RES ovarian, the growth is 86.9% (inactive).
With `N#Cc1ccc([N+](=O)[O-])o1`, the growth with SK-MEL-2 melanoma is 91% (inactive); in the experiment on SN12C renal, 106% (inactive); in the experiment on UO-31 renal, 92.6% (inactive); in the experiment with TK-10 renal, 108% (inactive); in the experiment on ACHN renal, 104% (inactive); in the experiment with CAKI-1 renal, 104% (inactive). The growth with A498 renal was 98.5% (inactive); with CCRF-CEM leukemia, 102% (inactive); in the experiment with MOLT-4 leukemia it was 99.5% (inactive); in the experiment with SR leukemia, 104% (inactive); in the experiment with RPMI-8226 leukemia, 107% (inactive); with OVCAR-4 ovarian, 107% (inactive). Moreover, the growth with SK-OV-3 ovarian is 96.4% (inactive); with IGROV1 ovarian, 109% (inactive); in the experiment with OVCAR-3 ovarian it was 118% (inactive); in the experiment with HS 578T breast, 100% (inactive); in the experiment with NCI/ADR-RES ovarian, 114% (inactive).
Consider `CCCCCCCCCCCCCCCCN(CC)CC`, for which the growth with SK-MEL-2 melanoma was -79.9% (active); in the experiment with EKVX NSCLC, -88.5% (active); in the experiment with SN12C renal it was -83.5% (active); in the experiment with UO-31 renal, -69.3% (active); in the experiment with ACHN renal, -57.4% (active); in the experiment on CAKI-1 renal it was -81.9% (active). Besides, the growth in the experiment on A498 renal is 107% (inactive); with CCRF-CEM leukemia, -13.4% (active); with MOLT-4 leukemia, -71.2% (active); with RPMI-8226 leukemia, -60.1% (active); in the experiment on OVCAR-8 ovarian, -38.3% (active); in the experiment on OVCAR-4 ovarian it was -6.38% (active). The growth in the experiment with SK-OV-3 ovarian was -46.1% (active); with IGROV1 ovarian, -90.5% (active); in the experiment on OVCAR-3 ovarian it was -58.6% (active); with HS 578T breast, -25.1% (active); in the experiment with NCI/ADR-RES ovarian, -71.1% (active).
As for `Cn1c2c(c3ccccc31)CCN1C[C@@H]3CCCC[C@H]3C[C@@H]21`, the growth with SK-MEL-2 melanoma is -2.5% (active); in the experiment with EKVX NSCLC, 26.3% (inactive); in the experiment on SN12C renal, 32.7% (inactive); in the experiment on ACHN renal it was 30.4% (inactive); with CAKI-1 renal it was 18.9% (inactive); in the experiment on A498 renal, -5.89% (active). Also, the growth is 25.2% (inactive) with CCRF-CEM leukemia; 14.1% (inactive) with SR leukemia; 20.2% (inactive) with OVCAR-8 ovarian; 40.9% (inactive) in the experiment with OVCAR-4 ovarian; 9.15% (active) in the experiment with SK-OV-3 ovarian; -74.3% (active) with OVCAR-3 ovarian. In addition, the values for the growth in the experiment with HS 578T breast and with NCI/ADR-RES ovarian were -16.9% (active) and -36.1% (active), respectively.
For `CN=C(N)N/N=C(\C)c1ccc2c(c1)Cc1cc(/C(C)=N/NC(N)=NC)ccc1-2`, the growth in the experiment on SK-MEL-2 melanoma was -60.6% (active); in the experiment with EKVX NSCLC, 6.23% (active); with SN12C renal, -49.4% (active); in the experiment on UO-31 renal, 6.24% (active); in the experiment with ACHN renal, -49.9% (active); with CAKI-1 renal it was 23.4% (inactive). Besides, the growth in the experiment on A498 renal was -32.7% (active); in the experiment with CCRF-CEM leukemia it was -3.32% (active); with SR leukemia, -23.3% (active); with RPMI-8226 leukemia it was -1.58% (active); in the experiment on OVCAR-8 ovarian it was -53.5% (active); with OVCAR-5 ovarian, -44.4% (active). Moreover, the growth in the experiment on OVCAR-4 ovarian is -69.1% (active); with SK-OV-3 ovarian, -80.8% (active); in the experiment on IGROV1 ovarian, 26.5% (inactive); with OVCAR-3 ovarian it was -59.6% (active); with HS 578T breast, -8.27% (active); in the experiment on NCI/ADR-RES ovarian, 64.8% (inactive).
As for `Oc1c(Br)c(Br)c(O)c(Br)c1Br`, the growth in the experiment on SK-MEL-2 melanoma was 104% (inactive); in the experiment on EKVX NSCLC, 112% (inactive); in the experiment with SN12C renal it was 113% (inactive); with ACHN renal it was -33.2% (active); in the experiment with CAKI-1 renal it was 92.5% (inactive); in the experiment on A498 renal it was 127% (inactive). For the same molecule, the growth with CCRF-CEM leukemia is 15.8% (inactive); in the experiment on SR leukemia it was 63.2% (inactive); in the experiment on RPMI-8226 leukemia, 104% (inactive); in the experiment on OVCAR-5 ovarian, 129% (inactive); in the experiment with OVCAR-4 ovarian it was 68.7% (inactive); in the experiment with SK-OV-3 ovarian, 156% (inactive). For the same molecule, the growth in the experiment on IGROV1 ovarian was 115% (inactive); in the experiment with OVCAR-3 ovarian it was 5.11% (active); in the experiment with HS 578T breast, 144% (inactive); in the experiment with NCI/ADR-RES ovarian, 102% (inactive).
On to `COC(=O)Nc1nc2ccc(C(=O)c3ccccc3)cc2[nH]1`, for which the growth is 44.1% (inactive) and 45.4% (inactive) and -21.7% (active) in the experiment with SK-MEL-2 melanoma; 60.4% (inactive) and 39% (inactive) and 21.6% (inactive) in the experiment on EKVX NSCLC; 54.9% (inactive) and 28.7% (inactive) and 58.1% (inactive) in the experiment on SN12C renal; 65% (inactive) and 75.9% (inactive) and 44.6% (inactive) in the experiment with TK-10 renal; 48.3% (inactive) and 54.2% (inactive) with ACHN renal; 48.8% (inactive) and 27.1% (inactive) and 15% (inactive) in the experiment with CAKI-1 renal. In addition, the growth was 13.9% (inactive) and 14.6% (inactive) and -12.2% (active) in the experiment on A498 renal; 15.7% (inactive) and -14.1% (active) and 1.15% (active) in the experiment on CCRF-CEM leukemia; 19.3% (inactive) and 7.52% (active) and 7.55% (active) in the experiment with MOLT-4 leukemia; 19.8% (inactive) and 2.51% (active) in the experiment with SR leukemia; 45.5% (inactive) and -31.7% (active) in the experiment with RPMI-8226 leukemia; 52.6% (inactive) and 72.1% (inactive) and 39.6% (inactive) with OVCAR-4 ovarian. Besides, the growth in the experiment on SK-OV-3 ovarian was 22.8% (inactive) and 28.9% (inactive) and 32.6% (inactive); in the experiment with IGROV1 ovarian it was 43.2% (inactive) and 13.7% (inactive) and -39.8% (active); in the experiment with OVCAR-3 ovarian it was -50.1% (active) and -60.4% (active) and -59.4% (active); in the experiment with HS 578T breast, 35.5% (inactive) and 15.8% (inactive) and 21.6% (inactive); with NCI/ADR-RES ovarian, -28.8% (active) and 4.68% (active) and -3.41% (active).
